Bioassay records deposited in PubChem BioAssay by several laboratories.
Hits are enriched below; roughly 2.3% of the tested compounds scored in any of these assays.
Cardio protect = modulators protecting cardiomyocytes from myocardial damage | 360,000 tested, 0.63% active | H9c2 cardiomyocytes, H2O2 injury protection, ATPLite, 2 h | protection from H2O2 cell death, % at 20 µM;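 active = compounds giving at least 50% protection of heart cells from peroxide-induced death in the single-dose screen, raw or plate-pattern-corrected value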;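 note: 0% = DMSO wells with peroxide and 100% = DMSO wells without peroxide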
MIN6 prolif = inducers of beta-cell replication in MIN6 cells; MIN6 cells proliferation, ATPlite luminescence, 48 h; cells starved in 0.2% serum; 100% = growth in 10% serum; proliferation, % at 10 µM; 330,000 tested, 0.29% active; AID 2380;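 active = compounds whose signal lies at least 3.5 SD above the mean of all wells on their plate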;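 note: 0% = DMSO-treated cells in low-serum medium and 100% = 10% serum control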
aDG glyco up = increases alpha dystroglycan glycosylation. Pro5-aDG cells, alpha-DG glycosylation AlphaScreen (IIH6); 0% Pro5, 100% B10-LARGE cell signal. activation, % at 10 µM. 360,000 tested, 0.22% active;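 active = activation of at least 8% versus controls, or a plate z-score of at least 8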;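 note: Pro5 are CHO cells carrying HIG-tagged alpha-DG that lacks glycosylation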
FAS-TE inh = blocks the thioesterase domain of human fatty acid synthase. recombinant FAS-TE, OMFH fluorogenic substrate, fluorescence endpoint. inhibition, % at 15 µM. 360,000 tested, 0.67% active. AID 602261;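 active = compounds whose normalised, plate-corrected inhibition of enzyme fluorescence in the single-dose primary screen is 50% or more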;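 note: 0% = DMSO with enzyme and 100% = substrate without enzyme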
TAG inh = triacylglycerol accumulation inhibition; H9c2 cells, Nile Red lipid (TAG) fluorescence; cells loaded with 200 µM oleic acid; AID 651582; inhibition, % at 12.5 µM; 230,000 tested, 0.66% active;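 active = pattern-corrected inhibition of lipid staining of at least 50% with the nuclear-stain viability signal not falling by more than 50%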;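 note: 0% = DMSO wells and 100% = triacsin C control wells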
Calpain2 inh = calpain II (pig) inhibition; purified calpain II, fluorogenic peptide substrate, 30 min; inhibition, % at 16 µM; 220,000 tested, 0.37% active;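 active = inhibition above about 50%, limit read from the data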
Starred values were filed as active, the others as inactive; . = no result given; ! = a repeat was not active.

SMILES	Cardio protect	MIN6 prolif	aDG glyco up	FAS-TE inh	TAG inh	Calpain2 inh
C[C@H](CO)N1C[C@H](C)[C@@H](CN(C)S(=O)(=O)c2ccc3c(c2)OCCCO3)OCc2cn(nn2)CCCC1=O	3	.	0	-9	-2	.
CCCCN1C(=O)C(=O)N(CC(=O)Nc2cc(Cl)ccc2OC)C1=O	0	1	0	2	-16	.
Cc1cc(N2CCN(c3nc4ccccc4s3)CC2)n2ncnc2n1	-17	-6	4.2*	-6	.	-23
COc1ccc(-c2cc(NC=O)c3ncc(-c4cccc(C(=O)NCCN(C)C)c4)n3c2)cn1	2	.	0	-3	9	.
NC(=O)c1ccc(Nc2nnc(-c3ccc(O)cc3)c3ccccc23)cc1	59*	1	0	0	18	-76
N#C/C(=C\c1ccc(OCCN2CCOCC2)cc1)C(=O)Nc1ccccc1	6	-2	0	-5	2	.
CCC(=O)N1CCN(c2ccccc2NC(=O)c2ccc(-c3cccc([N+](=O)[O-])c3)o2)CC1	107*	2	-1	51*	38	22
COc1ccccc1-c1cc2nc(-c3ccccc3)cc(N3CCN(C(=O)c4ccoc4)CC3)n2n1	50*	.	0	22	13	.
O=C(Cc1ccccc1)NC(NC(=S)Nc1cc(Cl)ccc1Cl)C(Cl)(Cl)Cl (centres undefined)	1	-6	0	-5	12	51*
COc1ccc(/C=C(\C#N)C(=O)NCCc2ccccc2)cc1OCc1ccccc1	14	-5	0	29	.	19
COc1cc(C2/C(=C(\O)c3ccc4c(c3)OCCO4)C(=O)C(=O)N2Cc2ccco2)cc(OC)c1OC (centres undefined)	-5	-3	0	-2	14	.
O=C(COC(=O)Cc1n[nH]c(=O)c2ccccc12)NNC(=O)c1ccc(Br)cc1	53*	2	0	-9	3	.
CC(C)(C)c1ccc(CN2N=Nc3ccccc3S2(=O)=O)cc1	-15	-3	-1	-31	51*	-3
Cc1cccc(NC(=O)COC(=O)c2nn(-c3ccccc3C(F)(F)F)cc2O)c1C	-3	.	0	-18	-2	.
CCOC(=O)CSc1nnc(CSc2nc3sc4c(c3c(=O)[nH]2)CCC4)n1C	66*	1	0	-3	0	-32
COc1ccc(OCCn2c(=N)n(CCO)c3ccccc32)cc1	6	-1	0	-9	-7	11
Cc1[nH]n2c(=O)cc(C(C)(C)C)nc2c1-c1ccccc1	53*	-2	3	-1	-11	-39
COc1ccccc1OCC(=O)Nc1sc2c(c1C(=O)NCC1CCCO1)CCC2 (centres undefined)	64*	0	0	22	.	36
CCOC(=O)[C@H]1[C@H]2COc3ccc(C)cc3[C@@H]2N2C(=O)CN(Cc3ccc(C)cc3)C(=O)[C@@]12C	3	-2	0	4	21	.
O=C(Cn1c(=O)sc2ccccc21)Nc1ccc(S(=O)(=O)N2CCCC2)cc1	-4	-1	0	8	.	54*
NS(=O)(=O)c1ccc(CCNC(=O)c2ccncc2)cc1	6	4	0	-3	.	.
COc1ccccc1C(=O)NNC1=C(C(=O)C(F)(F)F)CCC1	67*	-4	0	4	.	3
Cc1ccccc1NC(=O)c1ccc(N/N=C/c2ccccc2O)c([N+](=O)[O-])c1	6	-4	0	-11	17	55*
Cc1ccc2nc(-c3ccc(Cl)cc3)c(CC3CCCCC3)n2c1	-6	.	0	8	.	.
CC1Cc2ccccc2N1C(=O)c1cc2c(=O)n3ccccc3nc2n1C (centres undefined)	66*	3	0	0	-4	-27
SMILES	Cardio protect	MIN6 prolif	aDG glyco up	FAS-TE inh	TAG inh	Calpain2 inh
Cc1cc(=O)[nH]c(N=N/C(=N/Nc2ccc(O)cc2)c2ccccc2)n1	49	-8	0	-1	-2	-6
O=C(Oc1ccc(N(Cc2cccs2)C2=NS(=O)(=O)c3ccccc32)cc1)c1ccccc1Cl	75*	3	0	31	7	-39
CN(C)CCCN(C(=O)c1cc(-c2cccs2)nc2ccccc12)c1nc2c(F)cccc2s1	-11	-7	0	21	10	.
CC(=O)c1ccc(OCC(=O)OCC(=O)NCc2ccco2)cc1	6	-3	0	-10	9	.
Cc1ccc(C)c(-n2cc(CNCCCn3cccn3)c(-c3ccccc3)n2)c1	-1	-5	0	-1	0	16
Cn1c(CCN2CCN(c3ccccc3)CC2)nc2cc(NC(=O)c3ccco3)ccc21	7	-2	0	5	15	-12
CCC1CCCN1Cn1cnc2c([nH]c3ccccc32)c1=O (centres undefined)	-3	-1	0	-10	-5	-44
CCc1cc(-c2nnn(CCC3COCCO3)c2CC)cc(CC)c1-c1cn(CCc2c[nH]c3ccccc23)nn1 (centres undefined)	-9	.	0	0	-4	.
Cc1cc(C)nc(N2CCC(C(=O)Nc3ccc(Oc4ccccc4)cc3)CC2)n1	1	-3	0	-2	.	12
Oc1ccc(Cl)cc1C=Nc1ccc2c3c(cccc13)CC2	91*	-2	0	9	.	-429
Cc1ccc(-c2n[nH]c(=O)c3ccccc23)cc1S(=O)(=O)NC(C)(C)C	64*	2	0	1	5	-1
CCc1ccc(S(=O)(=O)Nc2cc(SCC(=O)O)c(O)c3ccccc23)cc1	-32	-6	8.1*	0	6	0
CCNC(=O)c1cc2c(c(-c3cccc(-c4cccnc4)c3)n1)[C@H](CCO)N(S(C)(=O)=O)C2	.	.	0	-3	.	.
CCC(CNc1cc(OC)cc2cccnc12)NC1CCCCC1 (centres undefined)	-16	.	7.1*	-3	.	28
Oc1c(C(c2ccc(Cl)cc2)N2CCCC2)cc(Cl)c2cccnc12 (centres undefined)	72*	-6	1	2	1	-62
Cc1ccc2cc(C3C(C#N)=C(N)Oc4c3ccc3cccnc43)c(=O)[nH]c2c1 (centres undefined)	70*	-6	0	2	.	-42
O=C/C(=C\Nc1ccccn1)c1nc2ccccc2o1	38	-4	0	-3	.	17
O=C(OCCN1C(=O)c2ccccc2C1=O)c1ccc(S(=O)(=O)N2CCCCCC2)cc1	0	-4	0	42	-12	68*
CCOC(=O)C1=C(C)NC(C)=C(C(=O)OCC)C1C(=O)OCC(=O)NC1CCCCC1	83*	3	0	4	-1	.
Cc1c(-c2ccccc2)oc2c(C(=O)OCC(=O)Nc3ccc(C(N)=O)cc3)cccc2c1=O	74*	1	0	7	.	18
COc1cc(NC(=O)c2csc(-c3ccncc3)n2)cc(C(=O)Nc2cccc(C(F)(F)F)c2)c1	59*	-8	0	22	32	-72
COC(=O)c1cc(NC(=O)Nc2cc(OC)ccc2OC)cc(C(=O)OC)c1	54*	-2	-1	14	.	-35
O=C1N(c2ccccc2C(F)(F)F)O[C@]1(c1ccccc1)C1CCCCC1	-4	-7	0	20	-1	.
Cc1ccccc1OCc1n(CC(=O)OC2CC(C)CCC2C(C)C)c2ccccc2[n+]1C (centres undefined)	-20	-5	0	-18	76*!	-29
